The full list was thinned out, with hits kept by preference.
Pf Dd2 inh: inhibitors of Plasmodium falciparum Dd2 growth | P. falciparum Dd2 growth, SYBR Green, 72 h | Potency, µM (series often up to 28.9 µM), inactives show top-dose activity, negative = inhibition, actives largely listed as inhibitors | actives 4.3% (n = 120,000) | AID 1347417; active = well fitted inhibition curve with a large enough effect;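 also: plate controls were DMSO vehicle for no effect and reference drug for full effect; nearly all actives have a fitted effect of over 65% in size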
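Infected erythrocytes (Dd2, 0.3% parasitemia, 2.5% hematocrit final) are added to compound in RPMI-1640/Albumax II medium, grown 72 h at 37C in low oxygen, then lysed with saponin/Triton-X containing SYBR Green and read by fluorescence.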
* = called active by the depositor; i = inactive; ! = not confirmed by another sample; [ ] = dose if it differs, or a comment. Potency is read from the fitted curve at half-maximal effect.

SMILES | Pf Dd2 inh
COc1ccc(C2(C(=O)N3CC(CO)C4(CCNCC4)C3)CCCCC2)cc1 (centres undefined) | -20.1%
COc1ccc(-c2nc(CSCC(=O)N3CCN(c4cc(Cl)ccc4C)CC3)c(C)o2)cc1 | i
COC(=O)CNC(=O)c1nc(-c2ccc(F)cc2)c2ccccn12 | -11.6%[44.1 µM]
CCCCCCN(CCC(=O)NCCOC)C(=O)c1ccoc1 | i
Cc1ccncc1C(=O)N1CCOc2c(O)cc(-c3ccccc3C)cc2C1 | -9.4%
CN1CC2(CCN(C(=O)Cn3c(=O)oc4ccccc43)CC2)CC1C(=O)N1CCOCC1 (centres undefined) | -6.7%
Cc1cc(C)c(NS(=O)(=O)c2ccc3c(c2)CC(C)N3C(=O)C2CCC2)c(C)c1 (centres undefined) | 19.3%
Cc1ccc(-c2nnc(Nc3ccc(Cl)c(Cl)c3)c3ccccc23)cc1S(=O)(=O)N(C)C | 10µM*
COCCN1CCCN(C(=O)c2cc(C)ccc2C)c2ccccc21 | 10µM*
COc1ccc(OC)c(C(=O)CN2C(=O)N(c3cc(C)cc(C)c3)S(=O)(=O)c3ccccc32)c1 | 10µM*
CCOC(=O)CCNC(=O)c1ccc2c(c1)N(CC)C1CCCCCN1C2=O (centres undefined) | i
COc1ccc(C2=NOC3(CCN(Cc4ccccc4)C3)C2)cc1 (centres undefined) | i
N#Cc1c(-c2ccccc2)cc(-c2ccccc2)nc1SCC(=O)Nc1ccc(Cl)cc1 | -13.2%
O=C1CC(c2noc(-c3cc(F)cc(F)c3)n2)CN1C1CCCCC1 (centres undefined) | i
COc1ccc(-c2cc(-c3cnc4[nH]ccc4c3)cn3cncc23)cc1 | 6.31µM*
O=C(c1ccccc1Cl)N1CCn2c(nn(-c3ccc(F)cc3)c2=O)C1 | -10.3%[44.1 µM]
COc1ccc(Cl)cc1NC(=O)Cn1c(N2CCN(c3ccccc3)CC2)nc(C)cc1=O | 7.94µM*
CCOc1ccccc1NC(=O)Cn1c(-c2ccccc2)nc(C)cc1=O | 1.58µM*
Cc1cc(=O)n(CC(=O)Nc2ccc(C)c(Cl)c2)c(N2CCC(C)CC2)n1 | -22.0%
COc1cccc(CN2CCc3c(cc(C(=O)N(C)C)n3C)C2)c1 | -15.5%
O=C(CSC1=Nc2ccccc2C2=NC(CC(=O)NC3CCCCC3)C(=O)N12)Nc1ccc(F)cc1 (centres undefined) | 55.9%
COc1ccc(CN2CCc3nc(C4CC4)nc(-c4ccc(O)cc4)c3CC2)cc1 | 3.98µM*
COCc1nc(NCc2sc(COC)nc2C)cc(C2CC(N)C2)n1 (centres undefined) | -15.8%
CCc1nc(C)c(CC(=O)N[C@@H]2CCNC[C@H]2O)c(=O)[nH]1 | -11.7%
O=C(NC[C@H]1OC[C@@H](NCc2ccccn2)[C@@H]1O)N1CCOCC1 | i
SMILES | Pf Dd2 inh
CCC(C)NC(=O)c1sc2nc(C)c(C(=O)Nc3ccc(C)cc3C)c(-c3ccccc3Cl)c2c1N (centres undefined) | 3.16µM*
O=C(C1CCCC1)N1CCC(N2CC(OCC3CC3)C23CCOCC3)CC1 (centres undefined) | i
COc1ccccc1N1CCN(C(=O)c2cc3c(s2)-c2ccccc2OC3)CC1 | 28.5%
CN(C)C[C@@H]1CN(c2ncccn2)C[C@H]1NC(=O)c1ccccc1C(F)(F)F | 11.1%
CCC(=O)N1CCCCCC1c1nnc(-c2ccccc2)o1 (centres undefined) | -12.7%
CC1=C[C@@H](CNCc2ccccc2)[C@H](C(C)C)C[C@H]1Cc1nc2c(C)cccc2[nH]1 | 3.55µM*
CNC(=O)C1CCC(Cn2c(=O)c3sccc3n(CC(=O)N3CCCCC3C)c2=O)CC1 (centres undefined) | -3.4%
COCCOC1CCOC2(CCN(C(=O)c3ccsc3)CC2)C1 (centres undefined) | -16.3%
Cc1ccc(C)c(S(=O)(=O)N2CCN(C3CCN(Cc4cccnc4)C3=O)CC2)c1 (centres undefined) | i
COc1cccc(S(=O)(=O)N2[C@H]3CC[C@@H]2c2cnc(C)nc2C3)c1 | 16.9%
CCc1nc2nccc(-c3ccc(OC)c(OC)c3)n2n1 | -20.8%
Cc1noc(-c2ccc(C(C)(C)C)cc2)c1C(=O)NCc1ccc(F)cc1F | -6.7%
Cc1noc(C)c1-c1cc2cc(CNC3CC3)oc2c(NC2CCN(C)CC2)n1 | -13.7%[44.1 µM]
CCCc1cc(CN(C)c2nc(CCN)nc3sc(C)c(C)c23)[nH]n1 | 10µM*
COCCc1noc(-c2ccccc2OC2CN(S(=O)(=O)C(C)C)C2)n1 | 8.91µM*
O=C(NC[C@H]1O[C@@H]2C[C@@H](CC(=O)N3CCC(F)(F)C3)O[C@@H]2[C@@H]1O)Nc1ccc(F)cc1 | -0.9%
CCCn1c(C)cnc1CC1CCCN(S(=O)(=O)c2cn(C)cn2)C1 (centres undefined) | -8.6%
COc1cccc(CC(=O)N2CCC([C@@H]3CNC[C@H]3CO)CC2)c1 | 24.6%
CCCc1noc(-c2cn(C3CCN(C(=O)c4ccsc4)CC3)nn2)n1 | i
CCCNC(=O)C1CCC(Cn2c(=O)c3sccc3n(Cc3ccccc3C)c2=O)CC1 (centres undefined) | -5.8%
CC1Oc2ccc(NC(=O)c3ccc4c(c3)OCO4)cc2CN(Cc2ccccc2)C1=O (centres undefined) | -21.3%
COC[C@@H]1CN(C(=O)c2cccc(C#N)c2)C[C@H]1c1ccccn1 | 2.2%
COC1CN(c2cccc(F)c2)C12CCN(C(=O)c1ccncc1)CC2 (centres undefined) | i
Cc1ncccc1C(=O)N1CCC(Oc2cnc3c(ccn3-c3cncnc3)c2)CC1 | i
Oc1cc(-c2cccc(Cl)c2)cc2c1OCCN(c1cc(C3CC3)ncn1)C2 | i
SMILES | Pf Dd2 inh
Cc1noc(-c2cn(C3CCCN(C(=O)c4ccc(C(C)(C)C)cc4)C3)nn2)n1 (centres undefined) | -11.2%
O=C(c1cncc(Br)c1)N1CCC(n2c(=O)[nH]c3ccccc32)CC1 | i
Cc1ccc(C2(O)CCN(C(=O)C(=O)c3cccnc3)CC2)nc1 | -6.7%
O=C(NC1CCN(c2cc(-c3ccccc3)[nH]n2)CC1)c1ccc(Cl)cc1 | -0.9%
COc1cc(F)cc(-c2cnc3[nH]cc(CC(=O)NCc4cccnc4)c3c2)c1 | i
COc1cc2c(cc1OC)C(CNC(=O)c1ccccc1Cl)N(C(=O)Nc1ccccc1F)CC2 (centres undefined) | -2.7%
CCCCNC(=O)Cc1csc2nc(C)c(-c3cc(C)n(-c4cccc(C)c4)n3)c(=O)n12 | i
O=C(NC[C@H]1O[C@H](Cc2cc(-c3ccc(F)cc3)on2)CC[C@@H]1O)C1CCC1 | i
COc1ccc(OC2CN(C(=O)c3ccc(C(F)(F)F)cc3)C2)cc1 | 60.4%
COc1cccc(C2C(C(=O)Nc3ccc(Cl)cc3)=C(C)Nc3nc4ccccc4n32)c1OC (centres undefined) | -22.0%
Cc1cc(C)n(-c2nc3ccccc3nc2Nc2cc(Cl)ccc2C)n1 | 31.1%
OCCCc1nc2n(n1)C(c1cccc(Cl)c1)C=C(c1ccccc1)N2 (centres undefined) | i
CCC(=O)NCC1c2cc(OC)c(OC)cc2CCN1C(=O)Nc1cccc(C)c1 (centres undefined) | i
Cc1nn2c(NCCc3ncc[nH]3)cc(-c3ccccc3)nc2c1C | -5.2%
CCOc1ccc2c(c1)c(=O)c(S(=O)(=O)c1ccc(C)cc1)cn2Cc1ccccc1Cl | 12.6µM*
COc1cc([C@@H]2c3cc4c(cc3[C@H](O)[C@@H](CO)[C@@H]2C(=O)NC2CCCC2)OCO4)cc(OC)c1OC | i
Cc1ccc(C(=O)N2CCC3(C2)C(=NC2CCCCC2)NC(=O)N3c2cccnc2)cc1 (centres undefined) | 16.0%
CCN1c2cc(C(=O)Nc3ccc(C)cc3)ccc2C(=O)N2CCCCC21 (centres undefined) | i
